The supplement of paper PMC9942566
± gives the standard deviation of the averaged measurements.

tested on: Serratia marcescens K904 PosmB-luxCDABE reporter (pMQ747); assay: PosmB-lux reporter fold induction (RLU/OD600 relative to no-compound control), highest over Biolog concentrations; higher = stronger reporter activation; conditions: ΔrcsB mutant CMS5177; 4 h
Protocol: (§1)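 Serratia marcescens K904 (wild type) or its isogenic ΔrcsB mutant, carrying the Rcs-dependent PosmB-luxCDABE reporter plasmid pMQ747, was grown in LB at OD600 0.1 in Biolog Phenotype MicroArray plates PM11-20 for 4 h at 30-32°C. Each compound is present at 3-4 proprietary concentrations (not stated); per the Fig. S1 legend the value given is the highest fold over those wells. Three independent trials.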

Row | Structure (SMILES) | PosmB-lux reporter fold induction
1 | CN(C)[C@@H]1C(O)=C(C(=O)NCN2CCCC2)C(=O)[C@@]2(O)C(O)=C3C(=O)c4c(O)cccc4[C@@](C)(O)[C@H]3C[C@@H]12 [Rolitetracycline] (Biolog plate: PM13, well positions: D9-12) | 1.73 ± 0.11
2 | Nc1ccc(S(=O)(=O)Nc2nccs2)cc1 [Sulfathiazole] (Biolog plate: PM12, well positions: F5-8) | 1.89 ± 0.35
3 | CCN1CCN(C(=O)N[C@@H](C(=O)N[C@@H]2C(=O)N3C(C(=O)O)=C(CSc4nnnn4C)CS[C@H]23)c2ccc(O)cc2)C(=O)C1=O [cefoperazone] (Biolog plate: PM17, well positions: G9-12) | 1.44 ± 0.22
4 | On1ccccc1=S [1-Hydroxy-pyridine-2-thione] (Biolog plate: PM14, well positions: C5-8) | 1.1 ± 0.053
5 | O=[N+]([O-])c1ccc(-[n+]2nc(-c3ccccc3)nn2-c2ccc(I)cc2)cc1 [iodonitro tetrazolium violet] (Biolog plate: PM19, well positions: D5-8) | 0.242 ± 0.11
6 | CN[C@@H]1[C@H](O[C@H]2[C@H](O[C@H]3[C@H](O)[C@@H](O)[C@H](N=C(N)N)[C@@H](O)[C@@H]3N=C(N)N)O[C@@H](C)[C@]2(O)C=O)O[C@@H](CO)[C@H](O)[C@H]1O [streptomycin] (Biolog plate: PM16, well positions: E1-4) | 1.98 ± 0.69
7 | CCN(CC)CC(=O)Nc1c(C)cccc1C [lidocaine] (Biolog plate: PM18, well positions: D9-12) | 0.721 ± 0.15

tested on: Serratia marcescens K904 PosmB-luxCDABE reporter (pMQ747); assay: PosmB-lux reporter fold induction (RLU/OD600 relative to no-compound control), highest over Biolog concentrations; higher = stronger Rcs reporter activation; conditions: wild type K904; 4 h
Protocol: as §1

Row | Structure (SMILES) | PosmB-lux reporter fold induction
8 | CN(C)[C@@H]1C(O)=C(C(=O)NCN2CCCC2)C(=O)[C@@]2(O)C(O)=C3C(=O)c4c(O)cccc4[C@@](C)(O)[C@H]3C[C@@H]12 [Rolitetracycline] (Biolog plate: PM13, well positions: D9-12) | 1.49 ± 0.23
9 | Nc1ccc(S(=O)(=O)Nc2nccs2)cc1 [Sulfathiazole] (Biolog plate: PM12, well positions: F5-8) | 1.88 ± 0.029
10 | CCOc1ccc2ccccc2c1C(=O)N[C@@H]1C(=O)N2[C@@H]1SC(C)(C)[C@@H]2C(=O)O [Nafcillin] (Biolog plate: PM11, well positions: D9-12) | 2.29 ± 0.21
11 | NC(=O)N/N=C/c1ccc([N+](=O)[O-])o1 [5-Nitro-2-furaldehyde semicarbazone] (Biolog plate: PM15, well positions: E5-8) | 1.67 ± 0.76
12 | CN(C)c1ccc(O)c2c1C[C@H]1C[C@H]3[C@H](N(C)C)C(O)=C(C(N)=O)C(=O)[C@@]3(O)C(O)=C1C2=O [Minocycline] (Biolog plate: PM11, well positions: C9-12) | 2.54 ± 0.15
13 | CC(C)c1nc2nc(N)nc(N)c2nc1C(C)C [2,4-Diamino-6,7-diisopropyl-pteridine] (Biolog plate: PM12, well positions: E1-4) | 2.38 ± 0.48
14 | CCN1CCN(C(=O)N[C@@H](C(=O)N[C@@H]2C(=O)N3C(C(=O)O)=C(CSc4nnnn4C)CS[C@H]23)c2ccc(O)cc2)C(=O)C1=O [cefoperazone] (Biolog plate: PM17, well positions: G9-12) | 2.11 ± 0.69
15 | CO[C@H]1C[C@H](O[C@H]2[C@H](C)[C@@H](O[C@@H]3O[C@H](C)C[C@H](N(C)C)[C@H]3O)[C@@H](C)C[C@@]3(CO3)C(=O)[C@H](C)[C@@H](O)[C@@H](C)[C@@H](C)OC(=O)[C@@H]2C)O[C@@H](C)[C@@H]1O [Oleandomycin] (Biolog plate: PM15, well positions: F5-8) | 3.29 ± 1.7
16 | C[n+]1cc2c3c(ccc2c2ccc4cc5c(cc4c21)OCO5)OCO3 [Sanguinarine] (Biolog plate: PM14, well positions: A9-12) | 1.83 ± 0.71
17 | [Na+].[Na+].[O]=[W](=[O])([O-])[O-] [sodium tungstate] (Biolog plate: PM17, well positions: E9-12) | 1.69 ± 0.46
18 | [Cl][Mn][Cl] [Manganese chloride] (Biolog plate: PM13, well positions: G5-8) | 1.25 ± 0.2
19 | [Cl-].[Li+] [lithium chloride] (Biolog plate: PM17, well positions: F1-4) | 1.51 ± 0.57
